Data reported in PubChem BioAssay AID1053127 (Broad Institute, 2014).
Results with a measured potency or affinity are listed apart.

Experiment: CTGF mRNA reduction under YAP1 overexpression, dose response, mechanism study for YAP1 pathway inhibitor project, DLD1 cells, RT-qPCR, cherry-pick (AID 1053127)
Details: DLD1 YAP1-overexpressing, 24 h; series mostly up to 26 µM; CTGF fold change (delta-delta-Ct), lower = inhibition: at the top concentration;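 active = compounds whose fitted curve of lowered CTGF expression reaches half effect within a set concentration limit; inconclusive = flat moderate drop in CTGF, or unreliable curve fit; inactive = the rest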

CTGF fold change (delta-delta-Ct), lower = inhibition, inactive:
C[C@@H]1CC=CC[C@@H](c2cccc(Cl)c2)NC(=O)[C@H](Cc2ccccc2)N(C)C(=O)c2ccccc2O1 (mixture of isomers) 0.763 unspecified, CCC(=O)N1C[C@H](C)[C@@H](OC)CN(C)C(=O)c2cc(NC(=O)Nc3ccc(Cl)cc3)ccc2OC[C@@H]1C 1.62 unspecified, COc1cccc(C#Cc2ccc3c(c2)O[C@@H](CN(C)C(=O)CN2CCOCC2)[C@@H](C)CN([C@@H](C)CO)S3(=O)=O)c1 1.36 unspecified, O=C(Nc1ccccc1)[C@@H]1[C@@H](CO)[C@@H]2Cn3c(cccc3=O)[C@H]1N2C(=O)c1ccc(F)cc1 0.808 unspecified, C[C@H]1CN([C@@H](C)CO)S(=O)(=O)c2ccc(-c3cncnc3)cc2O[C@@H]1CN(C)C(=O)NC1CCCC1 0.826 unspecified, COc1ccc([C@H]2C/C=C\C[C@@H](c3ccc4c(c3)OCO4)NC(=O)[C@@H](c3ccccc3)CC(=O)N2)c(OC)c1 2.27 unspecified, CC(C)(C)[S@](=O)N1Cc2cc(C(=O)NCCc3ccncc3)nc(-c3cccc(-c4cccc(C#N)c4)c3)c2[C@@H]1CCO 1.03 unspecified, CCc1nc(N2[C@H](CO)[C@@H](c3ccccc3-c3ccc(F)cc3)[C@@H]2C#N)sc1C 0.697 unspecified, CC(=O)N1CCCCN2[C@@H](CO)[C@H](c3ccc(-c4ccccc4)cc3)[C@@H]2C1 0.666 unspecified, C[C@@H]1CN([C@@H](C)CO)C(=O)c2cc(NC(=O)Nc3ccccc3)ccc2O[C@@H](C)CCCCO[C@@H]1CN(C)C(=O)Nc1ccccc1 1.02 unspecified, Cc1ccc(S(=O)(=O)Nc2ccc3c(c2)CC(=O)N([C@H](C)CO)C[C@@H](C)[C@@H](CN(C)S(=O)(=O)c2ccccc2)O3)cc1 0.863 unspecified, CCC(=O)N1Cc2cc(C(=O)NCc3cccc(F)c3)nc(-c3cccc(C4=CCCC4)c3)c2[C@H]1CCO 1 unspecified, CN1C(=O)c2cc(NS(=O)(=O)c3ccccc3F)ccc2OC[C@@H]2O[C@@H](CC(=O)NC3Cc4ccccc4C3)CC[C@@H]21 1.29 unspecified, C[C@H]1CN([C@@H](C)CO)C(=O)c2cccc(NC(=O)c3nc4ccccc4s3)c2O[C@@H]1CN(C)C(=O)Nc1ccc2c(c1)OCO2 0.677 unspecified, CO[C@@H]1CN(C)C(=O)c2cc(NS(=O)(=O)c3ccccc3C)ccc2OC[C@@H](C)N(S(=O)(=O)c2ccccc2)C[C@H]1C 1 unspecified, C[C@H]1CN([C@@H](C)CO)C(=O)c2cc(C#Cc3ccccc3)cnc2O[C@H]1CN(C)C(=O)c1ccccc1 0.867 unspecified, C[C@@H]1CN([C@H](C)CO)C(=O)c2cccc(NC(=O)c3nc4ccccc4s3)c2O[C@H]1CN(C)C(=O)Nc1ccc2c(c1)OCO2 0.577 unspecified [at 23.5 µM], C[C@@H]1CN([C@H](C)CO)C(=O)CCCn2nncc2CO[C@@H]1CN(C)C(=O)c1cc(-c2ccccc2)on1 0.649 unspecified, O=C(c1cccc(F)c1)N1CCCCN2[C@@H](CO)[C@H](c3ccc(C#CC4(O)CCCC4)cc3)[C@@H]2C1 0.713 unspecified, COCC(=O)N1CC[C@@H]2[C@H](CO)Nc3ccc(C#Cc4ccc(F)cc4)cc3[C@@H]21 0.882 unspecified, O=S(=O)(c1ccccc1)N1CCCCN2[C@H](C1)[C@@H](c1ccc(C#CC3CCCC3)cc1)[C@@H]2CO 0.946 unspecified, COc1ccc2c3c([nH]c2c1)[C@H](CO)NCC31CCN(C(=O)Cc2cccnc2)CC1 1.14 unspecified, COc1ccc(CN(C)C[C@H]2Oc3ccc(NC(=O)Nc4ccc5c(c4)OCO5)cc3CC(=O)N([C@@H](C)CO)C[C@H]2C)cc1 0.62 unspecified, Cc1ccc(S(=O)(=O)Nc2ccc3c(c2)C(=O)N([C@H](C)CO)C[C@@H](C)[C@H](CN(C)S(=O)(=O)c2cccs2)OCCCC[C@@H](C)O3)cc1 1.68 unspecified, C[C@@H]1CN([C@H](C)CO)C(=O)c2c(c3ccccc3n2C)-c2ccccc2CO[C@@H]1CN(C)Cc1cccc(C(F)(F)F)c1 0.675 unspecified [at 23.5 µM], C[C@H](CO)N1C[C@H](C)[C@@H](CN(C)S(=O)(=O)c2ccc([N+](=O)[O-])cc2)OCc2ccccc2-c2c(n(C)c3ccccc23)C1=O 1.01 unspecified, COc1ccccc1C#Cc1ccc([C@H]2[C@H](CO)N3CCCCN(C(=O)C4CCC4)C[C@@H]23)cc1 0.643 unspecified, CO[C@@H](CN(C)S(=O)(=O)c1ccc(C)cc1)[C@@H](C)CN([C@H](C)CO)S(=O)(=O)c1cccc(Cl)c1 0.886 unspecified, COCC(=O)N1CC(=O)N2[C@H](CO)[C@@H](c3ccc(C#CC4CC4)cc3)[C@H]2C1 0.911 unspecified, C[C@@H]1CN([C@H](C)CO)S(=O)(=O)c2ccc(C#Cc3ccccc3F)cc2O[C@@H]1CN(C)C(=O)Cc1cccnc1 0.807 unspecified, Cc1cccc(-c2ccc([C@@H]3[C@@H](CO)N4CCCCN(S(=O)(=O)c5ccccc5F)C[C@@H]34)cc2)c1 0.962 unspecified, C[C@@H]1CN([C@H](C)CO)C(=O)c2ccccc2-c2ccccc2CO[C@@H]1CN(C)Cc1ccc2c(c1)OCCN2C 0.735 unspecified, O=S(=O)(Cc1ccccc1)N1CC2(C1)[C@H](c1ccccc1)[C@H](CO)N2CC1CCCC1 0.631 unspecified, O=C(Nc1ccc2c(c1)[C@H]1C[C@@H](CC(=O)N3CCc4ccccc4C3)O[C@@H](CO)[C@H]1O2)c1ccc2c(c1)OCO2 0.836 unspecified, Cc1ccc(S(=O)(=O)N2CC[C@@H]3[C@H]2c2cc(-c4cccc(C(=O)N(C)C)c4)ccc2N[C@@H]3CO)cc1 2.06 unspecified [at 23.5 µM], C[C@@H]1CN([C@H](C)CO)C(=O)c2ccccc2-c2ccccc2CO[C@@H]1CN(C)Cc1cccc2c1OCCCO2 0.917 unspecified, C[C@H]1CN([C@@H](C)CO)C(=O)c2cccc(NC(=O)c3ccc(-c4nccs4)cc3)c2O[C@@H]1CN(C)C(=O)Nc1ccc(C(F)(F)F)cc1 0.52 unspecified, O=C(Nc1ccc2c(c1)[C@H]1C[C@@H](CC(=O)N3CCc4ccccc4C3)O[C@H](CO)[C@H]1O2)c1ccc2c(c1)OCO2 0.876 unspecified, C[C@H](CO)N1C[C@H](C)[C@H](CN(C)Cc2ccc(Oc3ccccc3)cc2)OCc2ccccc2-c2ccccc2C1=O 1.45 unspecified [at 23.5 µM]
